Assay outcomes (PubChem BioAssay)
Rows were chosen to be rich in hits. Some 3.5% of all compounds tested hit in one or more screens of this group.
TEAD-YAP block = TEAD-YAP interaction inhibition; HEK-TIYL cells, TEAD-Gal4/YAP UAS-luciferase luminescence; inhibition, % at 9.12 µM; 640,000 tested, 1.4% active; AID 1259422; in the data active = inhibition above about 32%;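 note: 0% = median of test compound wells and 100% = reference inhibitor wells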
FBW7 activator = human FBW7 E3 ligase activation, primary screen; Q969H0; AlphaScreen FBW7–phospho-cyclin E peptide binding, activator screen; normalized activity (activation), % at 26.1 µM; 650,000 tested, 0.13% active; AID 1259310; in the data active = normalized activity above about 1.9%;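 note: purified mutant Fbw7 with reduced substrate affinity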
Target sequence (Q969H0 whole entry, looked up): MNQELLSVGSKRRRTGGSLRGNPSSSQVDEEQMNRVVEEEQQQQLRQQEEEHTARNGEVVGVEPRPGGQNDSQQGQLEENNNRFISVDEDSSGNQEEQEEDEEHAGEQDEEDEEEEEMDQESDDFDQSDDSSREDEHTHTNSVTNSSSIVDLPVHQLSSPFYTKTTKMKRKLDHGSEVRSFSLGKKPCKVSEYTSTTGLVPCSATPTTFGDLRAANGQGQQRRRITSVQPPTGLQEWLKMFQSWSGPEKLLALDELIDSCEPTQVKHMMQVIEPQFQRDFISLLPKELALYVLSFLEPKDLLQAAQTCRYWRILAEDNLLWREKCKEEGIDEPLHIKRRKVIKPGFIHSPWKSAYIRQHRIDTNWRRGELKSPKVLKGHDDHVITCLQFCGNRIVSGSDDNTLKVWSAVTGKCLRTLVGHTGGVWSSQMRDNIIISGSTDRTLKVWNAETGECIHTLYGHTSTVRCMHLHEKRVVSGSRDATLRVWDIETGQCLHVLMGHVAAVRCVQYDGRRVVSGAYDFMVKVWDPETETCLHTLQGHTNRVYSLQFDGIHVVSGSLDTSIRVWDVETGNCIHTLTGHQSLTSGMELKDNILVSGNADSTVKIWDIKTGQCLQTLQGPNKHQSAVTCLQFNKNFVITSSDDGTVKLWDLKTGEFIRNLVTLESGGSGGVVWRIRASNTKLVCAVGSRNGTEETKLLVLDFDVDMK
GPR151 ag = activates the human receptor GPR151; PathHunter beta-arrestin GPR151 cells, luminescence; activation, % at 11.2 µM; 650,000 tested, 1% active; AID 1508602; in the data active = activation above about 4.9%;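 note: 0% = median of compound wells and 100% = cells with positive control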
MITF primary = inhibitors of human MITF | 650,000 tested, 0.91% active | inhibition, % at 2.6 µM | AlphaScreen MITF homodimerization, bead proximity signal; in the data active = inhibition above about 50%;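 note: 0% = vehicle wells with protein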
The depositor's hits bear a star.

SMILES | TEAD-YAP block | FBW7 activator | GPR151 ag | MITF primary
NC(=O)C1CCCc2c1[nH]c1ccc(Cl)cc21 (stereo not given) | 7 | 0 | 1 | 15
Cc1ccc(C(=O)c2c(C)[n+](-c3ccccc3)c3scc(C)n23)cc1 | 34* | 0 | 2 | 12
O=C(Nc1ccc(-c2nc3ccccc3s2)cc1)C1CC1 | 79* | 0 | -3 | 14
COCCN(C1CCN(CCc2cccs2)CC1)S(=O)(=O)c1cccc(OC)c1 | 12 | 0 | 0 | 5
C/C(=N\N=C1/NC(=O)C(CC(=O)O)S1)c1cccs1 (stereo not given) | -6 | 1 | -1 | 6
Cc1nn(C)c(C)c1-c1nc(NCCc2ccc(O)cc2)c2ncn(-c3ccsc3)c2n1 | 56* | 0 | 2 | 20
COc1ccc(CCNc2c(-c3ccccn3)nc3cnccn23)cc1OC | -1 | 0 | 0 | -17
COC(=O)c1ccc2nc(Nc3nc4c(OC)cccc4s3)sc2c1 | 73* | 1 | -2 | 6
COc1ccc(-c2nc(N)c3ncn(-c4ccsc4)c3n2)cn1 | 62* | 0 | 0 | -8
COc1ccc(C(C)(C)C)cc1S(=O)(=O)N1CCN(c2ccc(-n3cccn3)nn2)CC1 | 4 | 1 | 2 | -17
CCCc1cc(=O)[nH]c(Nc2cc(C)ccc2O)n1 | 8 | 1 | 0 | 11
OC1CCCN(c2ncn(-c3ccc(Nc4nccc(-c5cccc(N6CCOCC6)c5)n4)cc3)n2)C1 (stereo not given) | 83* | 1 | 0 | -10
CCCSc1nnc(-c2ccc(OC)cc2)o1 | 45* | 1 | -3 | 9
CC(C)C(CO)Nc1nccn2c(-c3cccc(NS(C)(=O)=O)c3)cnc12 (stereo not given) | 55* | -1 | -1 | -8
CC(C)n1cnc2c(NCCOc3ccccc3)nc(Nc3nccc4ccccc34)nc21 | 7 | 0 | -1 | -6
O=C(CSc1nc2ccc(NC(=O)c3ccccc3C(=O)O)cc2s1)NCc1ccccc1 | 41* | 0 | -1 | 5
Cc1ccc(NC(=O)/C=N/C(=O)Nc2ccc(C)cc2)cc1 | -66 | 0 | -1 | 8
O=C(Nn1c(-c2cccc(Cl)c2)nc2ccccc2c1=O)c1ccc(Cl)c(Cl)c1 | 0 | 1 | 1 | 16
COC(=O)CSc1nnc(-c2ccncc2)n1Cc1ccco1 | 8 | 0 | 0 | -8
COc1ccc(CCNC(=O)C2CC(=O)N(c3ccc(Cl)cc3)C2)cc1OC (stereo not given) | 3 | 0 | 0 | 2
COCCNC(=O)CN(C(=O)CCC(=O)Nc1ccccn1)c1ccc2c(c1)OCCO2 | -8 | 0 | 1 | 18
CCCC(=O)Nc1c(CC)c(CCC)nc2ccccc12 | 3 | 0 | 1 | 5
Oc1cccc(C=Nc2ccccc2O)c1 | -3 | 0 | -1 | -10
O=C(c1cc2ccccn2n1)N1CCc2ccccc21 | 66* | 0 | -5 | -7
CCN(CC)CCNC(=O)c1ccc(Nc2cc(Nc3ccccc3C(=O)NC)c(C(F)(F)F)cn2)c(OC)c1 | 64* | 0 | 0 | 9
SMILES | TEAD-YAP block | FBW7 activator | GPR151 ag | MITF primary
CCN(C(=O)c1coc(=O)c2ccccc12)c1cccc(Cl)c1 | 39* | 0 | 0 | 6
CCOC(=O)CSc1nnnn1-c1ccccc1OCC | -5 | 0 | 1 | 8
COC(=O)Cc1[nH]nc2c1C1(C(=O)N(Cc3ccccc3)c3ccccc31)C(C#N)=C(N)O2 (stereo not given) | 7 | 0 | 0 | 10
CC1(C)CC(=O)C2=C(C1)NC(=S)NC2c1cccc(F)c1 (stereo not given) | 52* | 0 | 0 | -1
CCCOC(=O)C1=C(C)NC2=C(C(=O)CC(c3ccc(OC)c(OC)c3)C2)C1c1ccccc1C (stereo not given) | 0 | 0 | 1 | -7
CC(=O)NC(c1ccc(C(C)C)cc1)c1cc(Cl)c2cccnc2c1O (stereo not given) | 38* | 0 | -2 | 11
COCCN(C(=O)c1sc2nc3n(c(=O)c2c1C)CCCC3)C1CCN(C(C)=O)CC1 | -7 | 0 | 0 | 0
Cc1cc(C)c(OCC(=O)Nc2ccccc2C(=O)O)cc1C | 2 | 0 | -1 | 15
Cc1ncn(-c2ccc(Nc3cc(-c4cnn(CCc5ccccc5)c4-c4ccc(F)cc4)ccn3)cc2)n1 | 34* | 0 | 0 | 24
OC[C@H]1O[C@@H](Oc2cc(O)cc(/C=C/c3ccc(O)cc3)c2)[C@H](O)[C@@H](O)[C@@H]1O | 12 | 0 | 2 | 5
CC(=O)NCC1CCC2(CCN(Cc3ccc4ccccc4c3)CC2)O1 (stereo not given) | -7 | 0 | 0 | -5
N[C@H](Cc1ccc(F)c(F)c1)c1nc2ccc(-c3cn[nH]c3)cc2c(=O)[nH]1 | 76* | -1 | 1 | 15
CC(C)(C)c1ccc(C(=O)O/N=C(\N)c2ccccc2)cc1 | 86* | 0 | 0 | -1
O=C1CCCN1CCCNc1nc(NC2CC2)c2ncn(-c3ccsc3)c2n1 | 34* | 0 | 3 | 8
Oc1ccc(-c2noc(-c3ccc(F)cc3)n2)cc1 | 65* | 0 | -9 | -1
Clc1ccc(-c2cnc3ccc(NCCc4cccnc4)nn23)cc1 | 52* | 0 | 1 | -6
CC1=C(C(=O)OCc2ccccc2)C(c2ccc(O)c([N+](=O)[O-])c2)C2=C(CC(c3ccccc3)CC2=O)N1 (stereo not given) | 44* | 0 | 0 | 15
Cc1ccc2[nH]c3c(c2c1)CCCC3NCc1ccc(Cl)cc1 (stereo not given) | 43* | 0 | 1 | 11
O=C(O)c1ccc2oc(-c3ccccc3)nc2c1 | 55* | 0 | -9 | 4
Nc1ccc(-c2cnc3c(N4CCN(C(=O)c5ccco5)CC4)nccn23)cc1 | -60 | 0 | -1 | -8
Cc1ccc2c(c1)C1NC(=S)N(c3cccc(Cl)c3)C(C)(O2)C1C(=O)Nc1ccc(Cl)cc1 (stereo not given) | 4 | 0 | -2 | 22
CCC(=O)Nc1ccc(S(=O)(=O)N2c3ccccc3CC2C)cc1 (stereo not given) | 7 | 0 | 1 | -8
CSc1nnc(NC(=O)c2ccccc2[N+](=O)[O-])s1 | -18 | 0 | -1 | 1
CC(C)NC(=O)c1ccc(COCC(F)(F)F)cc1 | 6 | 0 | 0 | 15
O=C(CSc1nccc(=O)[nH]1)c1ccc(O)c(O)c1 | 2 | 0 | -2 | 55*
SMILES | TEAD-YAP block | FBW7 activator | GPR151 ag | MITF primary
CCOc1cc(C(=O)Nc2nc3c(s2)C(=O)CC(C)(C)C3)cc(OCC)c1OCC | 9 | 0 | 0 | 10
Nc1c(-c2ccccc2)cnc2c(-c3ccccc3)cnn12 | 41* | 0 | 0 | -4
NC(=O)c1ccccc1NC(=O)c1ncoc1-c1ccccc1C(F)(F)F | 49* | 0 | -2 | 0
O=C(CN1C(=O)COc2ccccc21)N(Cc1cccnc1)Cc1cccc(F)c1 | 6 | 0 | 0 | -5
Cc1cc(C(=O)COC(=O)c2cccc(NS(C)(=O)=O)c2)c(C)n1Cc1ccccc1 | 57* | 0 | 0 | -6
C/C(=N\Nc1ccc([N+](=O)[O-])cc1S(=O)(=O)N1CCOCC1)c1ccco1 | -1 | 0 | 1 | 10
